Compounds without any hit were thinned out: in the full panel of roughly 79,000, 15% have a hit. Unmarked numbers belong to inactive results. Calls of active or inactive are those of the source. Rule as the data show it: active = growth inhibition above about 70%; inactive = the rest. Where a SMILES comes first, the peptide text is derived from it. [ ]: non-standard residue; d: D form. ξ: configuration not given here. ξH = NC(Cc1c[nH]cn1)C(=O)O

The test can be described thus: NCI Yeast Anticancer Drug Screen. Data for the mec2-1 strain (AID 157). The settings on record: S. cerevisiae mec2-1 strain, at 50.0 µM, hits give high values. Here is the method: Growth inhibition of yeast strains with defined genetic alterations is measured as a screen for potential anti-cancer activity. Selected strains with alterations in DNA damage repair or cell cycle control were exposed to compounds and growth inhibition was measured relative to vehicle treated controls. The strain used in this assay is mec2-1
Regarding `O=NC1CCCCC1Cl` (stereo not given), the growth inhibition is -4.15%.

Take `CCc1nc(-c2ccccc2)nc2c1nc(-c1cccc(C)c1)n2Nc1ccccc1`: the growth inhibition is 3.1%. With `O=[N+]([O-])C1C=Nc2ccccc2N=C1` the figure was -16.6%.

As for `CC(C)(C(=O)c1cccnc1)c1cccnc1`, the growth inhibition was -9.25%. Consider `COC1(OC)C2(Cl)C(Cl)=C(Cl)C1(Cl)C1CCCCCC12` (stereo not given), for which the growth inhibition is 2.8%. With `CC1CCOC2(CCCCC2)O1` (stereo not given) the figure was -7.15%; with `CC(=O)c1cccc2cc(CC(=O)c3ccccc3)c(=O)oc12`, 5.6%. For `Cc1cc(Cl)nc2ccc([N+](=O)[O-])cc12`, the growth inhibition is 6.3%.

On to `O=c1[nH]c2ccccc2nc1/C=C(\O)c1ccc([N+](=O)[O-])cc1`, for which the growth inhibition was -10.6%. Turning to `NCC1CCCCO1` (stereo not given), the growth inhibition is 5.1%. Under `Nc1c(Cl)cc2c(c1Br)C(=O)c1ccccc1C2=O` stands -3.5%; under `N#Cc1c(N)nc(N)nc1Nc1ccc(Cl)cc1`, -8.7%. With `CC(C)S(=O)(=O)C(C)C` the figure was 0.35%. Under `S=c1ccc2ccccc2[nH]1` stands -8.15%.

With `CC(C)NC(=O)OCc1c(COC(=O)NC(C)C)c(S(C)(=O)=O)n2c1CCC2`, the growth inhibition was -4.7%. Consider `CCCCCC(=O)C(CCCC)C(=O)OCC` (stereo not given), for which the growth inhibition was -0.1%. Under `CCOC(=O)/C(C)=C(/O)C(=O)OCC` stands -56.3%; under `NCC(=O)NC(Cc1cnc[nH]1)C(=O)NCC(=O)O` (stereo not given) (H-Gly-[ξH]-Gly-OH), 7.9%.

As for `CN(C)C(=N)N=C(N)N`, the growth inhibition is -30.1%.

In the case of `COc1ccccc1NC(=O)CCl`, the growth inhibition was 24.9%. Turning to `Cc1cc(N(CCC#N)CCC#N)ccc1/C(N=Nc1cccc(Cl)c1)=N/NC(=O)c1cc(Cl)ccc1O`, the growth inhibition was 4.9%. As to `ClCCCN1CCN(CCCCl)CC1`, the growth inhibition is 70% (active). On to `CC(C)(C)c1cc2c3c(c1)C(C(F)(F)F)(C(F)(F)F)OS3(=O)(O)OC2(C(F)(F)F)C(F)(F)F`, for which the growth inhibition is 38.8%.

Turning to `CC(=O)n1cc(CS)c(=O)[nH]c1=O`, the growth inhibition is 1.2%. Regarding `O=c1cc(-c2cccs2)ss1`, the growth inhibition is 5.25%. With `O=C1C2=C(Nc3cc(Cl)ccc3N2)OC1c1c[nH]c2ccc(COc3ccccc3)cc12` (stereo not given) the figure was 6.6%. For `CCC(CC)COC(=O)CC(C)=O`, the growth inhibition was 52.9%. `COC(=O)CCC(=O)c1ccc2c(c1)CC1(C2)Cc2ccc3c(c2C1)CCCC3=O` (stereo not given): the growth inhibition is -27.1%.

Turning to `O=C1CSC(c2cccc(O)c2O)N1c1nncs1` (stereo not given), the growth inhibition was 0.25%. With `O=C(O)C1Cc2c([nH]c3ccccc23)C(c2cccs2)N1` (stereo not given) the figure was 7.6%. With `CCOC(=O)c1ccc(NCc2cccc([N+](=O)[O-])c2)cc1` the figure was -18.5%; with `O=C(O)CNC(=S)SCc1ccccc1`, -11.9%; with `O=C(NC(=S)Nc1ccc2ccccc2c1)c1ccc(Cl)cc1Cl`, 1.2%.

As for `CCOC(=N)c1ccc(C(=N)OCC)cc1`, the growth inhibition was -29.4%.

Consider `CCOC(=O)N1C(c2ccccc2)N(c2ccccc2)C(c2ccccc2)N1C(=O)OCC` (stereo not given), for which the growth inhibition is 4.65%. Under `Cc1ccc(S(=O)(=O)OCCN(CCO)c2cn(C(c3ccccc3)(c3ccccc3)c3ccccc3)c(=O)n(C(c3ccccc3)(c3ccccc3)c3ccccc3)c2=O)cc1` stands 17.8%; under `CC1(C)OC2(CC1C1(C)C=CC(=O)O1)CC1(O)C(CCC34CC13C(=O)OC4c1ccoc1)O2` (stereo not given), 4.25%. With `Cc1cc(Br)cc(C)c1NC(=O)C(=O)C(C(=O)c1ccncc1)C1OC(=O)c2ccccc21` (stereo not given) the figure was -31.1%. Under `COc1cc(C2OCCO2)ccc1O` stands 7.05%.

As to `CC(=O)OC1CC2CCC1(c1ccccc1)C2` (stereo not given), the growth inhibition is -25.1%.

The values are drawn from PubChem BioAssay (NCI).
